Source: PubChem BioAssay (EPA / NIEHS)
Records with an inconclusive call do not appear. Some compounds were tested as several samples or in several runs, with calls that do not always agree. Active and inactive are the calls of the source. Rule for the calls: active = hit-call score of the fitted dose curve at least 0.9, where 1 is the maximum; inconclusive = response in the unintended direction; inactive = score below 0.9.

Key:
[1] = target: Norway rat Vesicular Monoamine Transporter (VMAT2), neurotransmitter transporter, Slc18a2 (gene 25549) (UniProt Q01827); assay: NVS_TR_rVMAT2: NovaScreen (NVS) Transporter Assay for Norway rat Vesicular Monoamine Transporter (VMAT2), neurotransmitter transporter (AID 2283376);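 note: actives lower the bound radioligand signal below the DMSO level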
Sequence of Norway rat Vesicular Monoamine Transporter (VMAT2), neurotransmitter transporter, Slc18a2 (gene 25549) (Q01827 whole entry, looked up): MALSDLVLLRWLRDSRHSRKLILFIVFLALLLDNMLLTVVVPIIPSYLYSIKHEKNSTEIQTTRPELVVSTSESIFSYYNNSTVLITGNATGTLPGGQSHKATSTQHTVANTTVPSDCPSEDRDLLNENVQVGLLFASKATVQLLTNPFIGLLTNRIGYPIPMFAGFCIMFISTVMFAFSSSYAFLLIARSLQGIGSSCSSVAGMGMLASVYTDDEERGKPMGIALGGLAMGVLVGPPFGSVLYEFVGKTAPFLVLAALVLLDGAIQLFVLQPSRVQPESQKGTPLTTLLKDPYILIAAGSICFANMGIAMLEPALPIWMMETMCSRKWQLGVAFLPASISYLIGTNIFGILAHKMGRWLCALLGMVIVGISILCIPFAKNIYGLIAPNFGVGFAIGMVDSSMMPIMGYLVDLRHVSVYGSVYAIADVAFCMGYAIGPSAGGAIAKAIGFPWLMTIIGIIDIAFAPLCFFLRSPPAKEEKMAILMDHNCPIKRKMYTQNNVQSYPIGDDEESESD
Procedure, shortened: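 Rat forebrain tissue preparation used in a cell-free radioligand binding format; displacement read by filter-based scintillation counting 1 hour after dosing. Primary screen in duplicate at 25 uM, actives then run in concentration series; loss of signal versus DMSO baseline.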

[2] = TOX21_p53_BLA_p2_viability: Viability Assessment in the Tox21 HCT-116 p53 Agonism Beta-lactamase Assay, Phase 2 (AID 2283591);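 note: compound exposure lasted 16 h at 37 °C; actives lower the ATP signal meaning cytotoxicity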
Procedure, shortened: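 HCT-116 p53-bla cells (4000/well) rested 5 h at 37C, then received compounds in DMSO (217-fold dilution) for 16 h at 37C, 5% CO2. After the CCF4 read, CellTiter-Glo was added; ATP luminescence was read after 30 min at room temperature.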

[3] = target: Cellular tumor antigen p53 (Homo sapiens) (UniProt P04637); assay: TOX21_p53_BLA_p2_ratio: Tox21 HCT-116 p53 Agonism Beta-lactamase Assay, Ratio, Phase 2 (AID 2283592)
Sequence of Cellular tumor antigen p53 (Homo sapiens) (P04637 whole entry, looked up): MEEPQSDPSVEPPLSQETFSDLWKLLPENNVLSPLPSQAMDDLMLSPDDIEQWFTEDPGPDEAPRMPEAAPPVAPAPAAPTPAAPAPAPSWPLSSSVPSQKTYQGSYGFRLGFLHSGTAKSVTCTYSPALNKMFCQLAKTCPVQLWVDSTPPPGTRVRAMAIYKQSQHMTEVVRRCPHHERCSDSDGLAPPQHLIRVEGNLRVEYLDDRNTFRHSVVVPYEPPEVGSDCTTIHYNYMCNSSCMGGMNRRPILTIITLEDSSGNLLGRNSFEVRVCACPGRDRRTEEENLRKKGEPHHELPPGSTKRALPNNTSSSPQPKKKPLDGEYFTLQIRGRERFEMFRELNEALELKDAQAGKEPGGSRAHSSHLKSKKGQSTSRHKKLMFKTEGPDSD
Procedure, shortened: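 Gain-of-signal p53 agonism was scored from the beta-lactamase FRET ratio (460/530 nm, 405 nm excitation) in HCT116 cells treated 16 h at 37C, 5% CO2, with DMSO serving as negative control and baseline.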

[4] = target: Cellular tumor antigen p53 (Homo sapiens) (UniProt P04637); assay: TOX21_p53_BLA_p3_ratio: Tox21 HCT-116 p53 Agonism Beta-lactamase Assay, Ratio, Phase 3 (AID 2283596)
Procedure, shortened: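 HCT116 p53-bla cells (4000/well) given compound in DMSO (217-fold dilution) after 5 h, incubated 16 h at 37C. CCF4-AM substrate 2 h at room temperature; 460/530 nm emission ratio, gain fitted against DMSO.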

[5] = TOX21_p53_BLA_p4_viability: Viability Assessment in the Tox21 HCT-116 p53 Agonism Beta-lactamase Assay, Phase 4 (AID 2283597);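 note: hits lower the luminescence signal meaning cytotoxicity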
Procedure, shortened: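 Following a 16 h exposure at 37C, the treated HCT116 wells were first read for the FRET ratio. They were then lysed with CellTiter-Glo, and ATP luminescence was recorded after 30 min at room temperature.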

[6] = target: Cellular tumor antigen p53 (Homo sapiens) (UniProt P04637); assay: TOX21_p53_BLA_p5_ratio: Tox21 HCT-116 p53 Agonism Beta-lactamase Assay, Ratio, Phase 5 (AID 2283599)
Procedure, shortened: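 HCT-116 cells carrying a p53-inducible beta-lactamase reporter were seeded at 4000 cells/well and dosed after 5 h with compound in DMSO (217-fold dilution). After 16 h at 37C, CCF4-AM substrate was added for 2 h, and the 460/530 nm emission ratio was scored as gain-of-signal versus DMSO.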

[7] = TOX21_p53_BLA_p5_viability: Viability Assessment in the Tox21 HCT-116 p53 Agonism Beta-lactamase Assay, Phase 5 (AID 2283600)
Procedure, shortened: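 After the 460/530 nm beta-lactamase measurement, the wells received an ATP-detection luciferase reagent; signal was read 30 min later at RT. Compound treatment lasted 16 h on cells pre-incubated 5 h post-seeding.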

[8] = target: Cellular tumor antigen p53 (Homo sapiens) (UniProt P04637); assay: TOX21_p53_BLA_p4_ratio: Tox21 HCT-116 p53 Agonism Beta-lactamase Assay, Ratio, Phase 4 (AID 2283601)
Procedure, shortened: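 HCT116 cells carrying an inducible beta-lactamase reporter were plated at 4000 cells/well, rested 5 h, then exposed to compounds in DMSO (217-fold dilution) for 16 h at 37C. CCF4-AM substrate was loaded 2 h at room temperature; 460/530 nm emission ratio scored gain-of-signal versus DMSO.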

[9] = TOX21_p53_BLA_p3_viability: Viability Assessment in the Tox21 HCT-116 p53 Agonism Beta-lactamase Assay, Phase 3 (AID 2283593);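 note: cells exposed to compound for 16 h before reading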
Procedure, shortened: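 HCT-116 cells (4000/well) rested 5 h at 37C, then got DMSO compounds by pin tool (217-fold dilution) for 16 h at 37C, 5% CO2. After the bla read, CellTiter-Glo was added and luminescence read at 30 min, room temperature.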

Cc1oc2c(NC(=O)c3c(Cl)cccc3Cl)cccc2c1C(C)(C)O
AC50 [1]: 11.9 µM (active)

CCCCCCCCCCCCCCCC[N+](C)(C)CC
outcome [1]: inactive

Cc1ccccc1Cl
outcome [1]: inactive

NNC(=O)c1ccncc1
outcome [1]: inactive

c1ccc(-c2nc3ccccc3[nH]2)cc1
AC50 [1]: 6.56 µM (active)

Nc1ccc([As](=O)(O)O)cc1
outcome [2]: inactive | AC50 [3]: 35.1 µM (active) | outcome [3]: inactive | outcome [4]: inactive | outcome [5]: inactive | outcome [6]: inactive | outcome [7]: inactive | AC50 [8]: 42.1 µM (active) | outcome [8]: inactive

CN[C@@]1(c2ccccc2Cl)CCCCC1=O
outcome [2]: inactive | outcome [3]: inactive | outcome [9]: inactive | outcome [4]: inactive | outcome [5]: inactive | outcome [6]: inactive | outcome [7]: inactive | outcome [8]: inactive

ClCCOCOCCCl
outcome [2]: inactive | outcome [3]: inactive | outcome [9]: inactive | outcome [4]: inactive | outcome [5]: inactive | outcome [6]: inactive | outcome [7]: inactive

FC(F)(F)c1cccc(C2=CCN(CCc3ccc4ccccc4c3)CC2)c1
outcome [2]: inactive | outcome [3]: inactive | outcome [9]: inactive | outcome [4]: inactive | outcome [5]: inactive

CC(O)CN1CCN(CC(=O)[O-])CCN(CC(=O)[O-])CCN(CC(=O)[O-])CC1.[Gd+3] (stereo not drawn)
outcome [2]: inactive | outcome [3]: inactive | outcome [9]: inactive | outcome [4]: inactive | outcome [5]: inactive | outcome [6]: inactive | outcome [7]: inactive | outcome [8]: inactive

CC(=O)C=Cc1ccc2c(c1)OCO2
outcome [2]: inactive | AC50 [3]: 18.1 µM (active) | outcome [9]: inactive | AC50 [4]: 62.8 µM (active) | outcome [5]: inactive | AC50 [6]: 71 µM (active) | outcome [7]: inactive | AC50 [8]: 51.2 µM (active)

CCCCCCC(=O)CCCCCC/C=C/C[C@@H](O)[C@H](O)[C@@](N)(CO)C(=O)O
outcome [2]: inactive | outcome [3]: inactive | outcome [9]: inactive | outcome [4]: inactive | outcome [5]: inactive | outcome [6]: inactive | outcome [7]: inactive | outcome [8]: inactive

Nc1ccncc1
outcome [2]: inactive | outcome [3]: inactive | outcome [9]: inactive | outcome [4]: inactive | outcome [5]: inactive | outcome [6]: inactive | outcome [7]: inactive

OCC(Cl)CCl (stereo not drawn)
outcome [2]: inactive | outcome [3]: inactive | outcome [9]: inactive | outcome [4]: inactive | outcome [5]: inactive | outcome [6]: inactive

C=CC(=O)OCCN(C)C
outcome [2]: inactive | outcome [3]: inactive | outcome [9]: inactive | outcome [4]: inactive | outcome [5]: inactive | outcome [6]: inactive | outcome [7]: inactive

CC(Cl)C(=O)O (stereo not drawn)
outcome [2]: inactive | outcome [3]: inactive | outcome [9]: inactive | outcome [4]: inactive | outcome [5]: inactive | outcome [6]: inactive | outcome [7]: inactive

CCCC(=O)OC(C(Cl)(Cl)Cl)P(=O)(OC)OC (stereo not drawn)
outcome [2]: inactive | outcome [3]: inactive | outcome [9]: inactive | outcome [4]: inactive | outcome [5]: inactive | outcome [6]: inactive | outcome [7]: inactive

O=[N+]([O-])c1cc(I)c(O)c(I)c1
AC50 [2]: 7.77 µM (active) | AC50 [3]: 17.7 µM (active) | AC50 [9]: 5.69 µM (active) | AC50 [4]: 2.65 µM (active) | AC50 [5]: 11.3 µM (active) | AC50 [6]: 24.2 µM (active) | AC50 [7]: 11 µM (active) | AC50 [8]: 18 µM (active)

NCC(O)c1cccc(O)c1 (stereo not drawn)
outcome [2]: inactive | outcome [3]: inactive | outcome [9]: inactive | outcome [4]: inactive | outcome [5]: inactive | outcome [6]: inactive | outcome [7]: inactive

BrCC(Br)C1CCC(Br)C(Br)C1 (stereo not drawn)
outcome [2]: inactive | outcome [3]: inactive | outcome [9]: inactive | outcome [4]: inactive | outcome [5]: inactive | outcome [6]: inactive | outcome [7]: inactive | outcome [8]: inactive

COC(=O)c1cncn1C(C)c1ccccc1 (stereo not drawn)
outcome [2]: inactive | outcome [3]: inactive | outcome [9]: inactive | outcome [4]: inactive | outcome [5]: inactive | outcome [6]: inactive

CN1CCN=C(c2ccccc2)c2cc(Cl)ccc21
outcome [2]: inactive | AC50 [3]: 0.000141 µM (active) | outcome [9]: inactive | outcome [4]: inactive | outcome [5]: inactive | AC50 [6]: 0.000104 µM (active) | AC50 [7]: 0.000386 µM (active) | AC50 [8]: 2.67e-05 µM (active)

CC(=O)[O][Sn]([c]1ccccc1)([c]1ccccc1)[c]1ccccc1
AC50 [2]: 2.52 µM (active) | AC50 [3]: 6.42 µM (active) | AC50 [9]: 2.87 µM (active) | AC50 [4]: 17.7 µM (active) | AC50 [5]: 2.42 µM (active) | AC50 [6]: 18.4 µM (active) | AC50 [7]: 11.2 µM (active)

O=C1c2ccccc2C(=O)C1C(=O)C(c1ccccc1)c1ccccc1
outcome [2]: inactive | AC50 [3]: 37.1 µM (active) | outcome [9]: inactive | outcome [4]: inactive | AC50 [5]: 44 µM (active) | outcome [6]: inactive | outcome [7]: inactive | AC50 [8]: 36.6 µM (active)

CC(=O)C(Cl)(Cl)Cl
outcome [2]: inactive | AC50 [3]: 1.29 µM (active) | outcome [9]: inactive | AC50 [4]: 0.778 µM (active) | outcome [5]: inactive | AC50 [6]: 1.52 µM (active) | outcome [7]: inactive | outcome [8]: inactive

CC(O)C(=O)[O][Hg][c]1ccccc1 (stereo not drawn)
AC50 [2]: 2.69 µM (active) | AC50 [3]: 9.88 µM (active) | AC50 [9]: 0.648 µM (active) | AC50 [4]: 2.21 µM (active) | AC50 [5]: 3.87 µM (active) | AC50 [6]: 2.92 µM (active) | AC50 [7]: 1.59 µM (active) | AC50 [8]: 5.92 µM (active)

c1ccoc1
outcome [2]: inactive | outcome [3]: inactive | outcome [9]: inactive | outcome [4]: inactive | outcome [5]: inactive | outcome [6]: inactive | outcome [7]: inactive

COc1ccc(Cc2nccc3cc(OC)c(OC)cc23)cc1OC
outcome [2]: inactive | outcome [3]: inactive | outcome [9]: inactive | outcome [4]: inactive | outcome [5]: inactive | outcome [6]: inactive | outcome [7]: inactive | outcome [8]: inactive

CN(C)S(=O)(=O)N(SC(F)(Cl)Cl)c1ccccc1
AC50 [2]: 87.1 µM (active) | AC50 [3]: 26.3 µM (active) | outcome [9]: inactive | outcome [4]: inactive | AC50 [5]: 86.8 µM (active) | AC50 [6]: 32.3 µM (active) | AC50 [7]: 86.8 µM (active) | AC50 [8]: 48.6 µM (active)
